# Six1-Eya2 inh = Six1/Eya2 interaction inhibition; AlphaScreen GST-Six1/His-Eya2 binding, biochemical; hits give low values; activity change, % (test concentration not listed); hit rate 0.56% among 360,000; in the data active means activity change below about -65%; inconclusive means mostly about -30% to -63%; further: on the % scale 0 is the no-effect control and ±100 the full control effect
# Target sequence (O00167 whole entry, looked up): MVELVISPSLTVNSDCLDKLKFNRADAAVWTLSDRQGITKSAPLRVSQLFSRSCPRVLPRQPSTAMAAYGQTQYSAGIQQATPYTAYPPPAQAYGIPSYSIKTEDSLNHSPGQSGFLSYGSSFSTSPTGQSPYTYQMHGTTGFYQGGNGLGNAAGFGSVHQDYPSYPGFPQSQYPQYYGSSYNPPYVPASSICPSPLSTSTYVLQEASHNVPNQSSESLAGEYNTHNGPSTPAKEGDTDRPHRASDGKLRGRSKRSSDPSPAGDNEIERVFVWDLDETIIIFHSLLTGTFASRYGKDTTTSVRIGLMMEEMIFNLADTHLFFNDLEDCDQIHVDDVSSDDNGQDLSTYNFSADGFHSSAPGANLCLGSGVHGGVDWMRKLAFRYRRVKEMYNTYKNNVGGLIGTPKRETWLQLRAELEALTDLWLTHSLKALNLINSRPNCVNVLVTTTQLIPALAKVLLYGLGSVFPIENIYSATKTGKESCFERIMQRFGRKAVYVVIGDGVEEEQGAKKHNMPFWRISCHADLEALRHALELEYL
# Target sequence (Q15475 whole entry, looked up): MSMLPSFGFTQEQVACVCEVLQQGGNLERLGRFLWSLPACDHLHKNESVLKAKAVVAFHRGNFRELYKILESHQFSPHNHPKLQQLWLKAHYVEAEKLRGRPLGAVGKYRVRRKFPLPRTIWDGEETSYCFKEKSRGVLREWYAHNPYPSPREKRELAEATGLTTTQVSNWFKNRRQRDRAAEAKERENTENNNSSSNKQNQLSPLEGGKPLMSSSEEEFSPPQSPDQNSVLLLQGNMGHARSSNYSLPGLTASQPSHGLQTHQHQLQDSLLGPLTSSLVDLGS
#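 Six1/Eya2 binding was read as AlphaScreen signal after compounds were pinned into GST-Six1 plus His-tagged Eya2 (5X stock 250/500 nM) in pH 8.0 Tris/NaCl/TCEP buffer, beads added, then incubated 1 h, 37 C, dark.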
# JMJD2A Tudor inh = inhibitors of human JMJD2A Tudor domain. O75164. AlphaScreen JMJD2A-Tudor / H3K4me3 peptide binding. Potency, µM (series often up to 114 µM), for inactives: top-dose activity change, negative = inhibition, most hits filed as inhibitors. hit rate 4.4% among 390,000. AID 504339; further: potency means the concentration at half of the fitted maximal effect; on the % scale 0 is the no-effect control and ±100 the full control effect; nearly all actives have a fitted effect of over 50% in size
# TDP1 block = TDP1 (human) enzyme inhibition. Q9NUW8. recombinant TDP1, AlphaScreen DNA substrate cleavage. Potency, µM (titrated, usually from 130 µM), for inactives: at the highest dose activity change, negative = inhibition, hits mostly inhibitors. hit rate 0.28% among 350,000. AID 485290; further: potency means the concentration at half of the fitted maximal effect; on the % scale 0 is the no-effect control and ±100 the full control effect; nearly all actives have a fitted effect of over 40% in size
#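 AlphaScreen read-out: signal falls as enzyme removes the 3' tyrosine-FITC from a 5'-biotinylated DNA oligo (15 nM, 5 min, RT). Enzyme was E. coli-made recombinant Tdp1 at 1 nM, exposed to compound for 15 min beforehand; beads 10 ug/ml, 10 min.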
# BAZ2B inh = blocks human BAZ2B; AlphaScreen BAZ2B-H3K14Ac peptide displacement; Potency, µM (doses to about 114 µM), inactives show at the highest dose activity change, negative = inhibition, usual class: inhibitors; hit rate 4.4% among 360,000; AID 504333; further: potency means the concentration at half of the fitted maximal effect; on the % scale 0 is the no-effect control and ±100 the full control effect; nearly all actives have a fitted effect of over 60% in size
#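 AlphaScreen displacement of biotin-H3(5-23)K14Ac peptide (50 nM final) from BAZ2B (50 nM final) in PBS pH 7.4, 0.01% Tween-20; complex preformed 30 min RT, then compounds (top 110 uM) 30 min RT, beads 20 min dark.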
# HP1b binding inh = inhibitors of HP1-beta chromodomain binding to methylated histone tails; Potency, µM (series often up to 114 µM), without a hit: at the top dose activity change, negative = inhibition, actives largely listed as inhibitors; AlphaScreen HP1-beta / biotin-H3K9me3 peptide binding; hit rate 0.56% among 390,000; P83916; further: potency means the concentration at half of the fitted maximal effect; nearly all actives have a fitted effect of over 70% in size
#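 AlphaScreen: HP1-beta (50 nM) preformed 30 min with biotin-H3(1-18)K9me3 peptide (50 nM) in PBS pH 7.4, 0.01% Tween-20. Compound added for 30 min at RT, then streptavidin donor/nickel chelate acceptor beads (10 ug/mL) for 30 min.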
# CtBP-E1A blk = blocks the CtBP interaction with E1A; activity change, % (concentration not given with the values); hit rate 0.49% among 340,000; AlphaScreen GST-E1A/His-CtBP binding, 1536-well; hits give low values; in the data active means activity change below about -65%; inconclusive means mostly about -30% to -63%; further: on the % scale 0 is the no-effect control and ±100 the full control effect
#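 Homogeneous bead-based format: GST-tagged E1A captured on glutathione donor beads, His-tagged CtBP on nickel acceptor beads; compounds precede bead addition by 2 h at 37 °C.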
# * = called active by the depositor; ? = inconclusive; nt = no result given; ! = repeats disagree; [ ] = remark or other dose. Rows were chosen to be rich in hits. Some 5.3% of all compounds tested hit in one or more screens of this group. Unless noted, the call rests on the fitted dose curve; in most records, active means well fitted inhibition curve with a large enough effect; inconclusive means small, poorly fitted or top-dose-only effect; inactive means no such curve, though single readings can be large or run the other way.
SMILES,Six1-Eya2 inh,JMJD2A Tudor inh,TDP1 block,BAZ2B inh,HP1b binding inh,CtBP-E1A blk
COc1nccnc1NS(=O)(=O)c1ccc(NCc2cc(Br)ccc2O)cc1,-77*,-36%,2%,?,?,-73*
O=C(CCc1n[nH]c(=O)[nH]c1=O)N/N=C/c1ccco1,-23,-31%,22µM*,50µM*,19%,-3
O=C(c1cc(-c2ccco2)nc2ccccc12)N1CCN(c2ccc(F)cc2)CC1,-19,56µM*,-6%,50µM*,-14%,-27
CC1=NOC(=O)/C1=C/c1ccc(O)c(Br)c1,8,-23%,nt,56µM*,2%,7
Cc1c(NC(=O)CN2CCN(c3ccc(O)cc3)CC2)c(=O)n(-c2ccccc2)n1C,3,28µM*,-8%,nt,?,nt
CCCCNCCCOc1cc(Cl)ccc1Cl,10,-18%,1%,-15%,14%,4
CCOc1ccc(NS(=O)(=O)c2ccc3[nH]c4c(c3c2)CCCC4)cc1,nt,?,9%,?,?,nt
Oc1ccccc1Nc1nc(NCc2ccco2)c2ccccc2n1,-15,?,11%,45µM*,-19%,3
CCOc1ccc(/C=N/N2CCN(Cc3ccccc3)CC2)cc1,?,?,9%,50µM*,?,?
COc1ccc(C2CC(C)(c3ccc(OC)cc3)Nc3ccccc3N2)cc1 (stereo unspecified),?,?,nt,22µM*,?,-18
Cc1nc2ccccc2c(=O)n1/N=C/c1ccc(O)cc1O,-18,-13%,4%,-9%,46%,?
O=C(N/N=C/c1ccccn1)c1cc(C2CC2)[nH]n1,?,56µM*,9%,11µM*,47%,-68*
Cc1ccc(NC(=O)CSc2nnc3c(n2)[nH]c2ccccc23)cc1,5,-8%,2%[0.0935 µM],-1%,19%,3
Cc1ccc(C(=O)c2oc3ccccc3c2NC(=O)c2cc(-c3ccc(Cl)cc3)on2)cc1,nt,-14%,4%,1%,28%,nt
CC(Sc1nc2sc3c(c2c(=O)n1-c1ccccc1)CCCC3)C(=O)O (stereo unspecified),13,5%,-1%,-5%,28%,7
Cn1nnnc1SCCNCc1ccc(OCc2ccc(Cl)cc2)cc1,nt,-25%,8%,-31%,38%,nt
COCCn1cnc2c1-c1ccc(OC)c(c1)OC/C=C\COc1cccc-2c1,nt,?,14%,nt,-25%,nt
O=[S+]([O-])(c1c(F)cccc1F)N1CCN([S+](=O)([O-])c2cccc3nonc23)CC1,nt,-14%,nt,nt,nt,nt
COC(=O)CCCC1=CC2=C(c3ccccc3)C(=O)C(C)(OC(=O)C3CCCC3)C(=O)C2=CN1Cc1ccc(OC)cc1 (stereo unspecified),?,50µM*,9%[12.3 µM],?,?,?
Cc1ccc(NS(=O)(=O)c2ccc3c(c2)[C@H]2C=CC[C@H]2[C@@H](c2ccc(F)cc2)N3)cc1C,nt,?,nt,?,-8%,nt
Cc1sc2nc(-c3ccccn3)[nH]c(=O)c2c1-c1ccccc1,?,-14%,-5%,-3%,18%,-83*
CCc1ccccc1NC(=O)CC(C)n1nc(C)cc1C (stereo unspecified),nt,-11%,1%,-3%,51%,nt
O=C(CSc1nnc(SCc2ccccc2Cl)s1)N/N=C/c1c[nH]c2ccccc12,-2,-32%,2%,13%,28%,-6
Cc1ccc(C)c(N2CCN(S(=O)(=O)c3ccc(-c4coc(C)n4)cc3)CC2)c1,nt,-30%,8%,-36%,8%[57 µM],nt
O=c1oc2c3c(ccc2c2ccccc12)OCN(Cc1ccc(Cl)cc1)C3,nt,-15%,1%,-27%,39%,nt
SMILES,Six1-Eya2 inh,JMJD2A Tudor inh,TDP1 block,BAZ2B inh,HP1b binding inh,CtBP-E1A blk
N#Cc1ccc(NC(=O)Cn2c3[n+](c4ccc(C(F)(F)F)cc42)CCCCC3)cc1,10,14µM*,0%,-13%,-8%,3
COc1cc(C(=O)NCC(c2ccc3c(c2)OCO3)N2CCN(C)CC2)cc(OC)c1OC (stereo unspecified),nt,-4%,4%,40%,51%[57 µM],nt
CN(C)/N=C/c1ccc(Sc2ccccc2[N+](=O)[O-])o1,?,40µM*,11%,20µM*,35µM*,?
O=C(Nc1nnc(-c2ccncc2)s1)C1CCCO1 (stereo unspecified),-3,100µM*,-6%,-29%,-9%,-2
Cc1cc(C)n2c(=S)[nH]nc2n1,3,?,3%,40µM*,8.9µM*,-3
O=C1CN(C(=O)CNCc2ccccc2)c2ccccc2N1,-3,3.5µM*,-11%,50µM*,?,0
COc1ccc2[nH]cc(CCNC(=S)NCCc3ccccc3)c2c1,-30,?,8%,28µM*,-2%,-24
COc1ccc(-c2[nH]c(-c3ccc(OC)c(OC)c3)nc2SCC(=O)Nc2ccccc2)cc1,nt,?,10%,2%,-14%,nt
Cc1ccc(-c2n[nH]c(=S)n2C)cc1,-8,3.2µM*,3%,13%,?,-3
CCC(CO)NC(=O)C(=O)Nc1c2c(nn1-c1ccc(F)cc1)CSC2 (stereo unspecified),nt,-4%,3%,0%,4%,nt
COc1ccc(OCc2cc(C(=O)O)c(C)o2)cc1,nt,nt,14µM*,79µM*,nt,nt
Cc1ccc([N+](=O)[O-])cc1N=Nc1c(C)[nH]n(C(N)=S)c1=O,-1,-5%,nt,-2%,43%,nt
CC(=NNC(=S)N(Cc1ccccn1)Cc1ccccn1)c1cnccn1,-90*,18µM*,nt,nt,?,-3
COc1ccccc1OCc1nc(C#N)c(NCCCn2ccnc2)o1,-1,-24%,-3%,?,44%,-4
CCC(C(=O)N1CCN(c2cc(Cl)ccc2C)CC1)n1nc(C)c2sc3ccccc3c2c1=O (stereo unspecified),nt,2%,-6%,2%,27%,nt
C#CCOCCOCCOCCNc1nc(N2CCN(C(=O)[C@H](CO)n3cc([C@@H](N)C(C)C)nn3)CC2)nc(N2CCN(C(=O)[C@H](CO)n3cc([C@@H](N)C(C)C)nn3)CC2)n1,-11,79µM*,nt,nt,23%,-9
Cc1ccc(OCC(=O)Nc2ccc(N(C)C)cc2)cc1,-20,?,3%,-4%,?,-6
NC(=O)C(CC(=O)O)NC(=O)[C@@H]1CCOc2c(I)cc([N+](=O)[O-])cc2C(=O)N[C@@H](CO)C(=O)N[C@@H](Cc2ccc(O)cc2)C(=O)N1 (stereo partly specified),-17,50µM*,0%,?,-12%,-3
Cc1ccc([N+](=O)[O-])c2cccnc12,-10,-17%,-1%,-13%,7%,-3
CC1=C(C(=O)Nc2ccccc2C)C(c2cccnc2)n2nc(SCc3ccccc3F)nc2N1 (stereo unspecified),nt,-15%,6%,-29%,-1%,nt
Cc1ccc2nc(-c3ccc(N=Nc4cc(S(=O)(=O)O)c5ccccc5c4O)cc3)sc2c1S(=O)(=O)O,nt,18µM*,-7%,nt,14µM*,nt
Cc1ccc(NC(=O)CCN2CCC(Cc3ccccc3)CC2)cc1,-5,-15%,nt,6%,15%,-3
